Test systems include T-47D breast; BT-549 breast; MDA-MB-435 melanoma; SW-620 colon; MCF7 breast; HCT-116 colon; HCC-2998 colon; KM12 colon.
What all share (experiment): NCI-60 one-dose screen, 48 h (100 = growth as untreated, 0 = no growth, -100 = all killed)
Conditions in all cases: 10 µM unless noted

This is an account of results in PubChem BioAssay (NCI).

This is part of a sample that, as a whole, favours compounds with a hit. Of some 83,000 tested, about 20% had one in any assay.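 Compound tested at a single concentration for 48 hours in 96-well plates; a percent growth value below 10 was scored as active.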 Unmarked numbers belong to inactive results. The source made the active and inactive calls.

Consider `N#Cc1c(-c2ccccc2)cc(-c2c[nH]c3ccccc23)nc1-c1c[nH]c2ccccc12`, for which the growth in the assay on T-47D breast is 86.7%; with BT-549 breast, 94.7%; in the assay with MDA-MB-435 melanoma, 103%; in the assay on SW-620 colon, 102%; in the assay on MCF7 breast, 95%; in the assay on HCT-116 colon, 103%. The values for the growth with HCC-2998 colon and with KM12 colon were 93.6% and 103%, respectively.

For the compound `CCN1CCN(c2cc(C(=O)Nc3nc4ccc(Oc5ccnc(C(=O)NC)c5)cc4s3)cc(C(F)(F)F)c2)CC1`, the growth is 72% in the assay with T-47D breast; 149% in the assay on BT-549 breast; 68.6% in the assay with MDA-MB-435 melanoma; 77.5% in the assay on SW-620 colon; 51.9% with MCF7 breast; 57.9% in the assay on HCT-116 colon. Further, the results for the growth in the assay on HCC-2998 colon and with KM12 colon were 90.3% and 56.9%, respectively.

On to `C/C(=N\NC(=S)Nc1ccc(Br)cc1)c1cc2ccccc2oc1=O`, for which the growth is 43.1% in the assay on T-47D breast; 8.5% (active) in the assay with BT-549 breast; 11.4% in the assay with MDA-MB-435 melanoma; 27.7% with SW-620 colon; 6.49% (active) with MCF7 breast; 16.3% in the assay with HCT-116 colon. For the same compound, the growth in the assay with HCC-2998 colon was 29.8%; in the assay on KM12 colon, 0.612% (active).

Consider `O=C(NNc1nc2cc(F)c(F)cc2n2cccc12)c1cccnn1`, for which the growth with T-47D breast is 13.7%; in the assay with BT-549 breast, 32.3%; in the assay on MDA-MB-435 melanoma, 27.8%; with SW-620 colon, 22%; in the assay with MCF7 breast, 7.41% (active); with HCT-116 colon, 8.91% (active). The values for the growth with HCC-2998 colon and with KM12 colon were 49.2% and 24.3%, respectively.

In the case of `Oc1ccc(CSc2nnc(-c3ccc(Cl)cc3)o2)c2cccnc12`, the growth in the assay on T-47D breast was 18.5%; with BT-549 breast, 27.9%; in the assay on MDA-MB-435 melanoma, 22.3%; in the assay with SW-620 colon, 17.3%; in the assay with MCF7 breast it was 12.4%; with HCT-116 colon it was 20.8%. For the same compound, the growth is 29.1% with HCC-2998 colon and 18.4% with KM12 colon.

As to `Cc1cc(C(=O)Nc2ccc(SC#N)cc2)c(C)o1`, the growth was 84.1% in the assay on T-47D breast; 75.4% in the assay on BT-549 breast; 103% with MDA-MB-435 melanoma; 104% in the assay with SW-620 colon; 88.1% in the assay with MCF7 breast; 96.1% with HCT-116 colon. Moreover, the figures for the growth in the assay with HCC-2998 colon and in the assay with KM12 colon were 107% and 89%, respectively.

Turning to `CCOC(=O)c1c(NCC(=O)Nc2cccc(Cl)c2)sc2c1CCCC2`, the growth is 63.4% with T-47D breast; 70.1% with BT-549 breast; -2.01% (active) in the assay with MDA-MB-435 melanoma; 76.1% in the assay with SW-620 colon; 43% in the assay on MCF7 breast; 73.5% with HCT-116 colon. In addition, the growth in the assay on HCC-2998 colon is 103%; with KM12 colon, 95.8%.

Turning to `COc1cc(C2CC(c3ccc(Nc4nc(NCCO)nc(Nc5ccc(Cl)cc5)n4)cc3)=Nc3c(N)nc(N)nc3N2)cc(OC)c1OC` (stereo not drawn), the growth with T-47D breast is 54.5%; in the assay with BT-549 breast, 52.1%; with MDA-MB-435 melanoma, 74.6%; in the assay with SW-620 colon it was 51.6%; in the assay with MCF7 breast, 42.7%; in the assay with HCT-116 colon, 23.6%. The growth in the assay with HCC-2998 colon is 94.5%; in the assay on KM12 colon, 61.9%.

For `CCOC(=O)c1c(NC(=O)c2cccc(C(F)(F)F)c2)sc2c(CN3CCN(C)CC3)c(O)ccc12`, the growth is 21% in the assay on T-47D breast; 102% with BT-549 breast; -81.5% (active) in the assay on MDA-MB-435 melanoma; -66.4% (active) in the assay on SW-620 colon; -85.4% (active) in the assay with MCF7 breast; -82.6% (active) in the assay on HCT-116 colon. Further, the growth in the assay on HCC-2998 colon was -36.6% (active); in the assay with KM12 colon it was -75.2% (active).

As for `NS(=O)(=O)c1ccc(Nc2nc(N/N=C/c3ccc(F)cc3)nc(Nc3ccccc3)n2)cc1`, the growth is 20.7% with T-47D breast; 67.2% in the assay with BT-549 breast; 53.5% in the assay with MDA-MB-435 melanoma; 75.7% in the assay on SW-620 colon; 28.6% with MCF7 breast; 44.7% in the assay on HCT-116 colon. In addition, the growth with HCC-2998 colon is 55.4%; in the assay with KM12 colon, 30.9%.

`ClC(Cl)c1nc(-c2cccs2)n2nc(-c3ccccc3)cc2n1`: the growth in the assay with T-47D breast was 2.65% (active); with BT-549 breast it was 87.4%; with MDA-MB-435 melanoma it was -9.17% (active); in the assay on SW-620 colon, -1.61% (active); with MCF7 breast, -4.41% (active); with HCT-116 colon it was -23.7% (active). The growth in the assay on HCC-2998 colon is -71.3% (active); in the assay on KM12 colon, -36.4% (active).

`COc1ccc2c(C3=C(c4cn(C)c5ccccc45)C(=O)NC3=O)coc2c1`: the growth with T-47D breast was 44%; with BT-549 breast, 82.6%; with MDA-MB-435 melanoma, 6.58% (active); in the assay on SW-620 colon, 39%; in the assay on MCF7 breast, 24.3%; with HCT-116 colon, 15.8%. Also, the growth in the assay with HCC-2998 colon is 28.2%; in the assay with KM12 colon it was 32.1%.

Take `CC1COc2c(N3CCN(C)CC3)c(F)cc3c(=O)c(C(=O)N/N=C/c4cc[nH]c4)cn1c23` (stereo not drawn): the growth was 47.2% in the assay with T-47D breast; 59.5% with BT-549 breast; 12.2% in the assay on MDA-MB-435 melanoma; -46.4% (active) with SW-620 colon; -5.35% (active) in the assay on MCF7 breast; -80.1% (active) with HCT-116 colon. The growth was 22.6% in the assay with HCC-2998 colon and 46.4% in the assay on KM12 colon.

Regarding `Cc1ccc(/C=C/CC(=O)Nc2ccc(C(=O)Nc3ccc(F)cc3N)nc2)cn1`, the growth was 10.8% in the assay with T-47D breast; 48.5% with BT-549 breast; 18.6% with MDA-MB-435 melanoma; 26.8% in the assay with SW-620 colon; 18.4% with MCF7 breast; 17.7% in the assay on HCT-116 colon. Also, the growth is 31.4% with HCC-2998 colon and 49.5% in the assay on KM12 colon.

For `CS(=O)(=O)c1ccc2c(c1)c1c(n2S(=O)(=O)c2ccc(Cl)cc2)CCCC1`, the growth in the assay on T-47D breast was 23%; with BT-549 breast it was -1.38% (active); in the assay with MDA-MB-435 melanoma, -11% (active); in the assay with SW-620 colon, 9.36% (active); in the assay on MCF7 breast, 16.9%; in the assay with HCT-116 colon, 19.2%. The growth in the assay on HCC-2998 colon is 30.1%; in the assay with KM12 colon it was 29.3%.

On to `CCOC(=O)c1nn(-c2ccc(C)cc2)c(=O)c2c(N)c(C#N)c(-c3ccc(OC)cc3)cc12`, for which the growth in the assay with T-47D breast is 102%; with BT-549 breast, 130%; in the assay on MDA-MB-435 melanoma, 106%; in the assay with SW-620 colon, 94.4%; with MCF7 breast it was 95.5%; in the assay on HCT-116 colon it was 99.4%. Moreover, the values for the growth with HCC-2998 colon and in the assay on KM12 colon were 110% and 95.5%, respectively.
